The results in this text go back to PubChem BioAssay (NCI).

This is part of a sample that, as a whole, favours compounds with a hit. Of some 79,000 tested, about 15% had one in any assay. A number with no mark means an inactive call. Activity calls are given as the source filed them. Cut-off read from the data, not from the text of the source: active = growth inhibition above about 70%; inactive = the rest.

Assay [1] is described as follows: NCI Yeast Anticancer Drug Screen. Data for the rad50 strain (AID 155).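 Note: 0% = growth of vehicle-only cultures of the same strain.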 Conditions: S. cerevisiae rad50 strain growth inhibition, active compounds read high. An outline of the steps: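 Relative growth inhibition (compound vs vehicle) was measured in yeast with a defined repair-gene alteration.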
Assay [2] in a line: NCI Yeast Anticancer Drug Screen. Data for the mec2-1 strain (AID 157). Conditions: S. cerevisiae mec2-1 strain, active compounds read high. The essentials: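 Readout is yeast growth inhibition, normalised to vehicle-treated controls, in the mec2-1 strain exposed to compound.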
The nature of assay [3]: NCI Yeast Anticancer Drug Screen. Data for the sgs1 mgt1 strain (AID 161).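 Note: 0% = growth of cultures given vehicle only.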 The conditions noted are these: S. cerevisiae sgs1 mgt1 strain, active compounds read high. An outline of the steps:
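Compounds are added to genetically altered yeast, and growth is compared with cultures given vehicle alone to give percent inhibition.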

Assay [4] in a line: NCI Yeast Anticancer Drug Screen. Data for the cln2 rad14 strain (AID 165).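 Note: 0% = growth equal to vehicle treated cultures.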 Conditions: S. cerevisiae cln2 rad14 strain, active compounds read high. An outline of the steps: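 Relative to vehicle controls, growth inhibition of compound-treated cln2 rad14 yeast was recorded.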
A short description of assay [5]: NCI Yeast Anticancer Drug Screen. Data for the bub3 strain (AID 167). The conditions noted are these: S. cerevisiae bub3 mutant strain, active compounds read high. The essentials: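 Screening used yeast with an engineered genetic alteration affecting cell cycle control. Compound-exposed cultures were compared with vehicle cultures, and reduced growth was taken as inhibition.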

Assay [6] can be described thus: NCI Yeast Anticancer Drug Screen. Data for the mlh1 rad18 strain (AID 175). Conditions: S. cerevisiae mlh1 rad18 strain growth inhibition, active compounds read high. An outline of the steps:
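Test agents were incubated with a yeast strain of defined genotype (DNA damage repair defect). Inhibition of growth was derived by comparison with vehicle-exposed cultures.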

The mark [7] stands for this setting: at 5.0 µM (retest, dose inferred, filed as 0.5).
[8] abbreviates: at 50.0 µM (retest, dose inferred, filed as 5.0).

With `CCc1c(C)[nH]c(-c2csc(N)n2)c1C`, the growth inhibition in assay [1] (setting [7]) was -1%; in assay [1] (setting [8]) it was 93% (active); in assay [1] (at 50.0 µM) it was -4.25%; in assay [2] (setting [7]), 1%; in assay [2] (setting [8]), 95% (active); in assay [2] (at 50.0 µM) it was 83.9% (active). The growth inhibition in assay [3] (setting [7]) is -1%; in assay [3] (setting [8]), 94% (active); in assay [3] (at 50.0 µM), 2.8%; in assay [4] (setting [7]), 1%; in assay [4] (setting [8]) it was 93% (active); in assay [4] (at 50.0 µM), 31.7%. Moreover, the growth inhibition is 4% in assay [5] (setting [7]); 92% (active) in assay [5] (setting [8]); 67.8% in assay [5] (at 50.0 µM); 2% in assay [6] (setting [7]); 93% (active) in assay [6] (setting [8]); 56.8% in assay [6] (at 50.0 µM).
For the molecule `Cc1cc(-c2ccc(N=Nc3cc(S(=O)(=O)O)c4ccccc4c3N)c(C)c2)ccc1N=Nc1cc(S(=O)(=O)O)c2ccccc2c1N`, the growth inhibition in assay [1] (setting [7]) was 19%; in assay [1] (setting [8]), 82% (active); in assay [1] (at 50.0 µM), 64.6%; in assay [2] (setting [7]), 16%; in assay [2] (setting [8]) it was 60%; in assay [2] (at 50.0 µM) it was 52.1%. The growth inhibition was 29% in assay [3] (setting [7]); 69% in assay [3] (setting [8]); 66.8% in assay [3] (at 50.0 µM); 31% in assay [4] (setting [7]); 48% in assay [4] (setting [8]); 30.6% in assay [4] (at 50.0 µM). In addition, the growth inhibition is 26% in assay [5] (setting [7]); 73% (active) in assay [5] (setting [8]); 73.7% (active) in assay [5] (at 50.0 µM); 32% in assay [6] (setting [7]); 86% (active) in assay [6] (setting [8]); 71% (active) in assay [6] (at 50.0 µM).
Consider `CCN1/C(=C\c2cc(C)nc(-c3ccccc3)[n+]2C)C=Cc2ccccc21`, for which the growth inhibition in assay [1] (setting [7]) was 29%; in assay [1] (setting [8]), 97% (active); in assay [1] (at 50.0 µM) it was 98% (active); in assay [2] (setting [7]), 27%; in assay [2] (setting [8]), 99% (active); in assay [2] (at 50.0 µM), 98.1% (active). Further, the growth inhibition in assay [3] (setting [7]) was 27%; in assay [3] (setting [8]) it was 99% (active); in assay [3] (at 50.0 µM), 98.7% (active); in assay [4] (setting [7]), 43%; in assay [4] (setting [8]), 98% (active); in assay [4] (at 50.0 µM) it was 98.8% (active). The growth inhibition in assay [6] (setting [7]) is 48%; in assay [6] (setting [8]), 99% (active); in assay [6] (at 50.0 µM), 98.7% (active).
Take `CC12C(=O)N(CC(=O)O)C(=O)C1(C)C1c3ccccc3C2c2ccc3ccccc3c21` (stereo unspecified): the growth inhibition was 7% in assay [1] (setting [7]); 97% (active) in assay [1] (setting [8]); 98.7% (active) in assay [1] (at 50.0 µM); 1% in assay [2] (setting [7]); 98% (active) in assay [2] (setting [8]); 95.9% (active) in assay [2] (at 50.0 µM). In addition, the growth inhibition was 2% in assay [3] (setting [7]); 98% (active) in assay [3] (setting [8]); 99% (active) in assay [3] (at 50.0 µM); 1% in assay [5] (setting [7]); 96% (active) in assay [5] (setting [8]); 95.6% (active) in assay [5] (at 50.0 µM). Also, the growth inhibition in assay [6] (setting [7]) is 0%; in assay [6] (setting [8]), 98% (active); in assay [6] (at 50.0 µM), 95.8% (active).
In the case of `Nc1nc(Cc2ccccc2)nc(Cc2ccccc2)c1-c1ccccc1`, the growth inhibition in assay [1] (setting [7]) is 25%; in assay [1] (setting [8]), 97% (active); in assay [1] (at 50.0 µM) it was 96.4% (active); in assay [2] (setting [7]) it was -2%; in assay [2] (setting [8]), 98% (active); in assay [2] (at 50.0 µM), 96.5% (active). Moreover, the growth inhibition is 6% in assay [3] (setting [7]); 98% (active) in assay [3] (setting [8]); 96.8% (active) in assay [3] (at 50.0 µM); 4% in assay [4] (setting [7]); 95% (active) in assay [4] (setting [8]); 94.1% (active) in assay [4] (at 50.0 µM). Also, the growth inhibition in assay [6] (setting [7]) was 4%; in assay [6] (setting [8]), 97% (active); in assay [6] (at 50.0 µM), 95.6% (active).
Turning to `CC1CCC(SC2CC(=O)CCC2=O)CC1` (stereo unspecified), the growth inhibition in assay [1] (setting [7]) was 19%; in assay [1] (setting [8]), 98% (active); in assay [1] (at 50.0 µM) it was 99% (active); in assay [2] (setting [7]) it was 19%; in assay [2] (setting [8]) it was 99% (active); in assay [2] (at 50.0 µM), 99.2% (active). In addition, the growth inhibition is 6% in assay [4] (setting [7]); 99% (active) in assay [4] (setting [8]); 98.2% (active) in assay [4] (at 50.0 µM); 24% in assay [5] (setting [7]); 98% (active) in assay [5] (setting [8]); 98.7% (active) in assay [5] (at 50.0 µM). In addition, the growth inhibition in assay [6] (setting [7]) is -1%; in assay [6] (setting [8]), 98% (active); in assay [6] (at 50.0 µM), 98.6% (active).
Consider `CCCCN(CCCC)CCCC(O)c1c2ccc(Cl)cc2nc2ccc(OC)cc12` (stereo unspecified), for which the growth inhibition in assay [1] (setting [7]) is 1%; in assay [1] (setting [8]), 24%; in assay [1] (at 50.0 µM), 18.1%; in assay [2] (setting [7]), -1%; in assay [2] (setting [8]), 5%; in assay [2] (at 50.0 µM) it was 30%. Further, the growth inhibition in assay [3] (setting [7]) is 26%; in assay [3] (setting [8]), 11%; in assay [3] (at 50.0 µM), 18.9%; in assay [5] (setting [7]), 3%; in assay [5] (setting [8]), 10%; in assay [5] (at 50.0 µM) it was 47.8%. The growth inhibition was 3% in assay [6] (setting [7]), 23% in assay [6] (setting [8]) and 70.7% (active) in assay [6] (at 50.0 µM).
With `C[C@]12CC[C@H]3[C@@H](CCC4=CC(=O)CC[C@@]43C)[C@@H]1CC[C@@H]2O[Si](O[C@H]1CC[C@H]2[C@@H]3CCC4=CC(=O)CC[C@]4(C)[C@H]3CC[C@]12C)(O[C@H]1CC[C@H]2[C@@H]3CCC4=CC(=O)CC[C@]4(C)[C@H]3CC[C@]12C)c1ccccc1`, the growth inhibition in assay [1] (setting [7]) is 5%; in assay [1] (setting [8]) it was 59%; in assay [1] (at 50.0 µM), 75.9% (active); in assay [2] (setting [7]), 1%; in assay [2] (setting [8]) it was 62%; in assay [2] (at 50.0 µM) it was 89.9% (active). Further, the growth inhibition in assay [3] (setting [7]) was -1%; in assay [3] (setting [8]), 93% (active); in assay [3] (at 50.0 µM), 97.5% (active); in assay [4] (setting [7]) it was -6%; in assay [4] (setting [8]), 33%; in assay [4] (at 50.0 µM) it was 58.6%. The growth inhibition is 1% in assay [6] (setting [7]), 84% (active) in assay [6] (setting [8]) and 94.8% (active) in assay [6] (at 50.0 µM).
Regarding `Cc1cc(C)cc([C@H](C)N=Cc2cc(Br)ccc2O)c1`, the growth inhibition was 11% in assay [1] (setting [7]); 95% (active) in assay [1] (setting [8]); 96% (active) in assay [1] (at 50.0 µM); -14% in assay [2] (setting [7]); 95% (active) in assay [2] (setting [8]); 95.8% (active) in assay [2] (at 50.0 µM). Moreover, the growth inhibition is -1% in assay [3] (setting [7]); 87% (active) in assay [3] (setting [8]); 89.9% (active) in assay [3] (at 50.0 µM); -10% in assay [5] (setting [7]); 98% (active) in assay [5] (setting [8]); 95.2% (active) in assay [5] (at 50.0 µM). Besides, the growth inhibition in assay [6] (setting [7]) was 2%; in assay [6] (setting [8]) it was 96% (active); in assay [6] (at 50.0 µM) it was 97.5% (active).
In the case of `CN(C)c1ccc(/C=C(\NC(=O)c2ccccc2)c2nc3ccccc3s2)cc1`, the growth inhibition in assay [1] (setting [7]) is 35%; in assay [1] (setting [8]), 96% (active); in assay [1] (at 50.0 µM) it was 97.1% (active); in assay [2] (setting [7]) it was 20%; in assay [2] (setting [8]), 97% (active); in assay [2] (at 50.0 µM), 97.2% (active). The growth inhibition in assay [3] (setting [7]) is 61%; in assay [3] (setting [8]), 97% (active); in assay [3] (at 50.0 µM), 98% (active); in assay [5] (setting [7]), 37%; in assay [5] (setting [8]) it was 97% (active); in assay [5] (at 50.0 µM), 95% (active). The growth inhibition was 27% in assay [6] (setting [7]), 96% (active) in assay [6] (setting [8]) and 97% (active) in assay [6] (at 50.0 µM).
On to `COc1cc(NCC(C#N)C#N)ccc1N=Nc1ccc(Cl)cc1`, for which the growth inhibition is -5% in assay [1] (setting [7]); 58% in assay [1] (setting [8]); 86.2% (active) in assay [1] (at 50.0 µM); -2% in assay [2] (setting [7]); 67% in assay [2] (setting [8]); 70.8% (active) in assay [2] (at 50.0 µM). Besides, the growth inhibition in assay [3] (setting [7]) was 4%; in assay [3] (setting [8]), 72% (active); in assay [3] (at 50.0 µM), 85.3% (active); in assay [4] (setting [7]) it was -7%; in assay [4] (setting [8]), 46%; in assay [4] (at 50.0 µM), 76.8% (active). Also, the growth inhibition is -37% in assay [6] (setting [7]), 81% (active) in assay [6] (setting [8]) and 82.7% (active) in assay [6] (at 50.0 µM).
